Compound activity (PubChem)
An excerpt weighted towards active compounds, which were near 4.1% of everything screened.
rCAG RNA binder: r(CAG) repeat RNA binding; TO-PRO-1 dye displacement fluorescence; inhibition, % at 3 µM; AID 651821; 370,000 tested, 1.3% active;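 active means inhibition above the plate cutoff, the mean of all test compounds on that plate plus 3 SD, cut at about 35% in these data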;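 further: higher means more dye released from RNA so lower well fluorescence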
LEDGF integ inh: blocks HIV-1 LEDGF/p75-dependent DNA integration | TR-FRET IN-LEDGF/p75 DNA integration, Eu/Cy5 | inhibition, % at 3.7 µM | 370,000 tested, 0.64% active | AID 743269;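 active means inhibition above the screen-wide mean plus 3 SD, cut at about 13% in these data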;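 further: signal is the Cy5 over europium emission ratio at 671 and 618 nm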
MBD2 DNA inh: inhibitors of human MBD2 binding to methylated oligonucleotide; Q9UBB5; 370,000 tested, 0.31% active; TR-FRET; AID 686964; inhibition, % at 4.4 µM; in the data active means inhibition above about 13%
ABHD5-PLIN5 inh: blocks binding of human ABHD5 to perilipin-5; Split G. princeps luciferase complementation, luminescence, 4 h; inhibition, % at 4 µM; 360,000 tested, 0.78% active; AID 602281;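 active means inhibition above the mean inhibition across every tested compound plus 3 SD, cut at about 22% in these data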
Target sequence (Q00G26 whole entry, looked up): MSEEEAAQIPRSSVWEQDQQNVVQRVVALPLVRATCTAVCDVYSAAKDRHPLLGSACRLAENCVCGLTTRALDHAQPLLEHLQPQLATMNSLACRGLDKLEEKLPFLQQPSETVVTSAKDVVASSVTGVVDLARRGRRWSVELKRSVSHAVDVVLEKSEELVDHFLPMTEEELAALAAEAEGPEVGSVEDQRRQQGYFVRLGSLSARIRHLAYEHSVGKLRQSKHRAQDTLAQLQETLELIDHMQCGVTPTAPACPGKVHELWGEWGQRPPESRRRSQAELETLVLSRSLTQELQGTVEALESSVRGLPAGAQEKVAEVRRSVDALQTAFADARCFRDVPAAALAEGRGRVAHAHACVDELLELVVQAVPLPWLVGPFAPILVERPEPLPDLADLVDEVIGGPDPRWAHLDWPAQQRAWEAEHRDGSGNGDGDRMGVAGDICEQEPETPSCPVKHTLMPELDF
Target sequence (Q8WTS1 whole entry, looked up): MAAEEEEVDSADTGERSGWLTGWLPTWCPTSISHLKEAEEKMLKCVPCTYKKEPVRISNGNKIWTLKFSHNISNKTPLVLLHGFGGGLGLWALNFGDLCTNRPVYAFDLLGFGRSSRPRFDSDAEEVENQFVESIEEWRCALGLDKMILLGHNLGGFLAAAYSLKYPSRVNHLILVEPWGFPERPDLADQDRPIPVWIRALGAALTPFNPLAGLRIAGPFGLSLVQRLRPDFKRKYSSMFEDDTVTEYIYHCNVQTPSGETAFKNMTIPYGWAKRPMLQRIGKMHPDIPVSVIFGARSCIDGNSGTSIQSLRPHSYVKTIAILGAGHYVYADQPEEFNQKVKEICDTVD
PRMT1 inh: blocks human protein arginine methyltransferase 1 | recombinant PRMT1, activity-based probe fluorescence polarization | AID 652257 | 370,000 tested, 1.3% active | inhibition, % at 2.79 µM | Q99873;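 active means inhibition above about 21% made by adding two undisclosed values, limit read from the data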
UHRF1 binding: blocks human UHRF1 binding to methylated DNA; UHRF1 binding to methylated oligo, TR-FRET; inhibition, % at 4.4 µM; 370,000 tested, 0.75% active; AID 687016; in the data active means inhibition above about 21%;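 further: UHRF1 SRA domain binding a hemimethylated CpG hairpin DNA probe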
rCAG binder conf: r(CAG) RNA repeat binding, confirmation; shares compounds with rCAG RNA binder; TO-PRO-1 dye displacement fluorescence; inhibition, % at 3 µM; 4,300 tested, 70% active; AID 652065;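 active means inhibition above a per-plate cutoff, the mean inhibition of sample wells plus 3 SD, cut at about 35% in these data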;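 further: loss of TO-PRO-1 fluorescence as compound displaces dye from 1x1 AA loop RNA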
dCAG dye counter: DNA CAG dye complex inhibition counter-screen; inhibition, % at 3 µM; AID 652068; shares compounds with rCAG RNA binder; d(CAG) DNA oligo TO-PRO-1 dye displacement, fluorescence; 4,300 tested, 94% active;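 active means inhibition above its plate's cutoff, the mean test-well inhibition plus 3 SD, cut at about 4.8% in these data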;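 further: hits displace the dye from DNA and so lower well fluorescence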
Numbers stand for hits; . = inactive; / = no result shown.

SMILES	rCAG RNA binder	LEDGF integ inh	MBD2 DNA inh	ABHD5-PLIN5 inh	PRMT1 inh	UHRF1 binding	rCAG binder conf	dCAG dye counter
COc1ccc(/C=C/C(=O)Nc2c(C(=O)O)[nH]c3ccccc23)cc1OC	38.1	.	.	.	.	.	.	7.0
COc1cccc(C(C2=C(O)CC(C)(C)CC2=O)C2C(=O)CC(C)(C)CC2=O)c1 (configuration not stated)	.	.	.	.	.	.	/	/
COc1cc(Cn2cc([C@]34C[C@H]5C(=O)N(C)CC(=O)N5[C@H]3N(S(=O)(=O)c3ccccc3)c3ccccc34)c3ccccc32)cc(OC)c1	/	.	.	/	.	.	/	/
COc1cc(/C=C(\C#N)C(=O)Nc2cccc(C(=O)O)c2)ccc1OCc1ccc(C)cc1	.	.	.	.	.	.	/	/
COc1ccc(NS(=O)(=O)c2ccc(O)c(NC(=O)c3ccc(S(=O)(=O)N4CCCC4)cc3)c2)cc1	74.0	.	.	.	.	.	49.8	17.6
COc1ccc(OC)c(/C=N/NC(=O)CCc2c(C)n[nH]c2C)c1	.	.	.	.	.	.	/	/
Oc1ccc(Cl)cc1Sc1cc(Cl)ccc1O	38.3	.	.	.	.	.	43.1	12.5
O=C(NC(=S)Nc1ccc(S(=O)(=O)Nc2nccs2)cc1)c1ccc(F)c(F)c1	62.5	.	.	.	.	.	40.1	12.3
Nc1[nH]c(C(=O)c2ccccc2)c(-c2ccc(Cl)cc2)c1C(=O)c1c[nH]c2cc(F)ccc12	.	.	.	/	.	.	/	/
CC(C)(C)c1ccc(S(=O)(=O)NC(=O)C2(C)CCN2C(=O)C2(c3ccccc3)CC2)cc1 (configuration not stated)	47.1	.	.	.	.	.	39.9	10.1
O=C1C=C(NCc2ccco2)CCC1	.	.	.	.	.	.	/	/
CC(=O)C(=Cc1ccccc1)c1ccccc1	.	.	.	.	.	.	/	/
CCOC(=O)C1CSCCS(=O)(=O)N1Cc1ccc(F)cc1 (configuration not stated)	.	.	.	/	.	.	/	/
Cc1cc(NS(=O)(=O)c2ccc(NC(=O)Cc3ccc(Cl)c(F)c3)cc2)no1	.	.	.	/	.	.	/	/
Cc1sc2nc(CN3CCOCC3)nc(NS(=O)(=O)c3cc(Cl)ccc3Cl)c2c1C	53	.	.	.	.	.	46	10
Cc1c(O)nc(SCC(=O)Nc2ccc3c4c(cccc24)CC3)n(-c2ccc(F)cc2)c1=O	45.5	.	.	.	24.6	.	.	8.3
CS(=O)(=O)N(Cc1ccccc1)c1ccc(C(=O)Nc2ccccc2C(=O)O)cc1	65	.	.	.	.	.	57	13
O=S(=O)(CC1NCc2ccccc21)NCc1ccc(F)cc1 (configuration not stated)	.	.	.	/	.	.	/	/
Cc1ccc2nc(-c3cccc(Br)c3)c(Cc3ccccc3C(F)(F)F)n2c1	35.5	.	.	.	.	.	.	4.8
CCCOc1ccc(/C=N/NC(=S)Nc2ccccc2[N+](=O)[O-])c(O)c1	48.8	.	.	/	.	.	45.5	19.7
CCc1nnc(NC(=O)c2ccc(S(=O)(=O)N3CCc4ccccc4C3)cc2)s1	.	.	.	.	.	.	/	/
Cc1cc(C)c2sc(NNC(=O)c3ccc(S(=O)(=O)N4CCc5ccccc5C4)cc3)nc2c1	48	19	.	30	.	.	59	29
C=CCN1[C@H](Cc2ccccc2)COc2cc(N3CCSCC3)ccc2S1(=O)=O	.	.	.	/	.	.	/	/
CCN(CC)CCCN1C(=O)C2=C(C1=O)C1N(C)c3ccccc3[C@@]13C[C@@H](CO)N(C(=O)CCC(=O)OC)C3=N2 (some centres not stated)	.	.	.	/	.	.	/	/
CCCCOCC1CN(CCCC)S(=O)(=O)c2c(Oc3ccc(OC)cc3)cccc2O1 (configuration not stated)	.	.	.	/	.	.	/	/
SMILES	rCAG RNA binder	LEDGF integ inh	MBD2 DNA inh	ABHD5-PLIN5 inh	PRMT1 inh	UHRF1 binding	rCAG binder conf	dCAG dye counter
CCCCC[C@@H]1C=C(C(=O)O)[C@H](c2ccc3c(c2)OCO3)N1S(=O)(=O)c1ccc(C)cc1	65	.	.	.	.	.	54	21
O=C(Nc1c(C(=O)O)[nH]c2ccccc12)c1cccc(C(F)(F)F)c1	38.8	.	.	.	.	.	.	.
O=[N+]([O-])c1ccc(Cl)c(S(=O)(=O)Nc2cccc(-c3ccc(N4CCCC4)nn3)c2)c1	47.1	.	.	.	.	.	51.6	18.4
COc1nccnc1NS(=O)(=O)c1ccc(NC(=S)NC(=O)/C=C/c2ccc(F)cc2)cc1	70.7	.	.	.	.	.	58.6	23.8
COC(=O)C1CN(Cc2cn(Cc3ccc(F)cc3)nn2)CCS(=O)(=O)N1Cc1ccccc1 (configuration not stated)	.	.	.	/	.	.	/	/
COc1ccccc1S(=O)(=O)N(C)C[C@H]1Oc2cc(Br)ccc2S(=O)(=O)N([C@H](C)CO)C[C@H]1C	.	.	.	/	.	.	/	/
Cc1ccc2oc(C(=O)Nc3ccc(S(=O)(=O)Nc4onc(C)c4C)cc3)c(C)c2c1	.	.	.	.	.	.	/	/
CCC(=O)N(Cc1cc2cc(OC)ccc2[nH]c1=O)c1ccccc1OC	.	.	.	.	.	.	/	/
CC(=O)OC[C@@H]1CN(Cc2ccccc2)C[C@H](n2cnc3c(NC(C)C)ncnc32)O1	.	.	.	.	.	.	/	/
CC(C)CCNC(=O)C1CCCN(C(=O)c2ccc3c(c2)NC(=O)CS3)C1 (configuration not stated)	.	.	.	/	.	.	/	/
Cc1ccc2nc(N/C(=N/S(=O)(=O)c3cccs3)c3ccccc3Cl)sc2c1	71.4	.	.	.	.	.	51.3	18.6
COc1cccc(CNC(=O)C2CCC(CNS(=O)(=O)c3cccc4cccnc34)CC2)c1OC (configuration not stated)	.	.	.	/	.	.	/	/
O=C(Cc1ccc([N+](=O)[O-])cc1)NNC(=O)c1cccs1	55	.	.	.	.	.	.	.
CCOC(=O)C1=C(C)OC(N)=C(C#N)C1c1ccccc1 (configuration not stated)	.	.	.	.	.	.	/	/
CC(=O)N1CCN(c2ccc(N3CCN(C(C)=O)[C@@H](C)C3)c(C)c2)[C@@H](C)C1	.	.	.	/	.	.	/	/
Cc1ccc([N+](=O)[O-])cc1S(=O)(=O)Nc1ccc(-c2ccc(N3CCCC3)nn2)cc1	37.4	.	.	.	.	.	43.5	15.5
